Source: PubChem BioAssay
PNC inhibitor: High Content Assay for Compounds that inhibit the Assembly of the Perinucleolar Compartment; PC3M PTB-GFP, PNC prevalence imaging, 16 h; hits give low values; activity change (PNC), negative = inhibition, % at 10 µM; 140,000 tested, 3.1% active; AID 2417, 2010;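 active = readout at or below -70, meaning at least 70% loss of cells showing the perinucleolar compartment, a nuclear body marking cancer cells; inconclusive = readout between -30 and a set limit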;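 also: plate controls were DMSO wells for no effect and camptothecin positive control wells for full effect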
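PC3M cells stably expressing PTB-GFP, 750–1000 cells/well, treated 16 h at 37 °C with compound (23 nl of library stock), in duplicate. After paraformaldehyde fixation and Hoechst stain, imaged at 20x; PNC prevalence scored by image analysis.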
NPSR antagonist: qHTS Assay for Antagonists of the Neuropeptide S Receptor: cAMP Signal Transduction. Q6W5P4. CHO-NPSR cells, cAMP TR-FRET, antagonist mode. Potency, µM (doses to about 38.3 µM), for inactives: top-dose activity change, negative = inhibition, hits mostly inhibitors. 220,000 tested, 1% active; active = well fitted curve in the direction sought with a large enough effect; inconclusive = small, poorly fitted or top-dose-only effect, or another doubt; inactive = no such curve, though single readings can be large; an effect the other way counts as inactive or inconclusive; also: potency is read from the fitted curve at half-maximal effect; nearly all actives have a fitted effect of over 50% in size
Target sequence (Q6W5P4 whole entry, looked up): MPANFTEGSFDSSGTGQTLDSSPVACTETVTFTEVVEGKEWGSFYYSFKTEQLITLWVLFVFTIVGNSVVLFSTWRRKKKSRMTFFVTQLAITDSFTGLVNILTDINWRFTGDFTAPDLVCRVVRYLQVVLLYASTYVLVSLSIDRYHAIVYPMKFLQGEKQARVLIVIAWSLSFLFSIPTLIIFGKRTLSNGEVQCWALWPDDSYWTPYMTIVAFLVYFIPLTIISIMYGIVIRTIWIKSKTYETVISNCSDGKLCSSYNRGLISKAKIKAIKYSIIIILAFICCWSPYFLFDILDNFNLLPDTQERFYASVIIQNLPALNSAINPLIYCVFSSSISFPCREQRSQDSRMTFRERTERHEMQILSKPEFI
HPGD block: qHTS Assay for Inhibitors of HPGD (15-Hydroxyprostaglandin Dehydrogenase) | AID 894, 2007 | 150,000 tested, 4.3% active | 15-hydroxyprostaglandin dehydrogenase [NAD(+)] (Homo sapiens), P15428 | Potency, µM, for the others: top-dose activity change, negative = inhibition, usual class: inhibitors | purified HPGD, NADH fluorescence kinetic, PGE2 substrate; also: potency is read from the fitted curve at half-maximal effect
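20 nM HPGD preincubated 15 min at room temperature with compound in 50 mM Tris-HCl pH 8, 0.01% Tween 20. Started with 1 mM NAD+ and 30 uM prostaglandin E2; NADH fluorescence (360/450 nm) read 5 times over 30-s intervals, last minus first.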
IMPase cell inh: qHTS Assay for Identifying the Cell-Membrane Permeable IMPase Inhibitors; 120,000 tested, under 10 active; Inositol monophosphatase 1 (Rattus norvegicus), P97697; CHO-M1 cells, IP1 accumulation, HTRF TR-FRET ratio; inhibition (IP1 accumulation), % at 46.1 µM; active = well fitted curve in the direction sought with a large enough effect in the signal ratio, not every such curve was filed as active; inconclusive = small, poorly fitted or top-dose-only effect, or a change in a side signal; inactive = no such curve, though single readings can be large or run the other way; the % refers to the signal ratio;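 also: cells stimulated with carbachol in lithium chloride buffer; plate controls were DMSO basal wells for no effect and reference inhibitor wells for full effect; higher means more IMPase inhibition seen as more IP1 and lower FRET ratio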
Target sequence (P97697 whole entry, looked up): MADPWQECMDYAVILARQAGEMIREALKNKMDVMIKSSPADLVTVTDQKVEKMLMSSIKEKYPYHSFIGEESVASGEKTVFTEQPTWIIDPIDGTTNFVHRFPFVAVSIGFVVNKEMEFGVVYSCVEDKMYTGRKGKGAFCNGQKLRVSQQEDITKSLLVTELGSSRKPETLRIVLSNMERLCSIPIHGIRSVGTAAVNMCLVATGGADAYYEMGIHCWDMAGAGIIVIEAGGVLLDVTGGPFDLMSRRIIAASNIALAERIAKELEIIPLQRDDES
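In this qHTS, compounds (final up to 46 uM) act on CHO-M1 cells that are then activated through the M1 receptor with carbachol, in pH 7.4 buffer containing 50 mM LiCl, for 30 min. IP1 accumulation is quantified by the IP-One immunoassay.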
ALDH1A1 block: qHTS Assay for Inhibitors of Aldehyde Dehydrogenase 1 (ALDH1A1). Aldehyde dehydrogenase 1A1 (Homo sapiens), P00352. Purified ALDH1A1, NADH fluorescence, propionaldehyde substrate. Potency, µM (doses to about 75.3 µM), without a hit: at the highest dose activity, negative = inhibition, hits mostly inhibitors. 220,000 tested, 7.3% active. AID 1030, 2008;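 also: potency is read from the fitted curve at half-maximal effect; plate controls were no enzyme wells and a reference inhibitor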
IMPase Li inh: qHTS Assay for Identifying the Cell-Membrane Permeable IMPase Inhibitors: Potentiation with Lithium; Potency, µM (series often up to 59.4 µM), inactives show at the top dose activity, negative = IMPase inhibition, usual class: inhibitors; 210,000 tested, 0.35% active; CHO-M1 cells, IP1 TR-FRET (IP-One), carbachol + lithium; AID 1457, 2008; active = well fitted curve in the direction sought with a large enough effect; inconclusive = small, poorly fitted or top-dose-only effect, or another doubt; inactive = no such curve, though single readings can be large; an effect the other way counts as inactive or inconclusive;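 also: IP1 builds up when IMPase is blocked and the TR-FRET signal falls; potency is read from the fitted curve at half-maximal effect; plate controls were basal vehicle for no effect and high inhibitor control for full effect; nearly all actives have a fitted effect of over 50% in size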
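Concentration–response in CHO-M1 cells, lithium-potentiated; 30 min at 37C. IP1 detected by competitive TR-FRET after 10 min lysis at RT. Hill-fitted AC50.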
Starred values were filed as active, the others as inactive; u = inconclusive; x = no result shown; [ ] = dose if it differs, or a comment. An excerpt weighted towards active compounds, which were near 11% of everything screened. Unless noted, calls follow the shape of the dose curve; as a rule, active = well fitted inhibition curve with a large enough effect (not every such curve was filed as active); inconclusive = small, poorly fitted or top-dose-only effect, or another doubt; inactive = no such curve, though single readings can be large or run the other way. Unless noted, % is scaled to controls: 0 for no effect and ±100 for the full control effect.

SMILES | PNC inhibitor | NPSR antagonist | HPGD block | IMPase cell inh | ALDH1A1 block | IMPase Li inh
O=C(NCC1CCCO1)c1c(O)c2ccccc2[nH]c1=O (configuration not stated) | -4 | -10%[7.67 µM] | -16% | -3 | u | -16%[38.3 µM]
Cn1c(C(=O)NCCc2c[nH]c3ccccc23)cc2sccc21 | -81* | -7%[46.1 µM] | -13% | 3 | -12% | 10%[38.3 µM]
Clc1cnc2nc(SC/C=C/c3ccccc3)[nH]c2c1 | x | 11% | x | x | x | x
O=C(c1ccco1)N1CCN(C(=O)C(Cc2ccccc2)NS(=O)(=O)c2cccs2)CC1 (configuration not stated) | 33 | -10%[46.1 µM] | -8% | -4 | 14µM* | 9%[38.3 µM]
CCOC(=O)CNc1nc(Cl)nc(Nc2ccc(C)cc2)n1 | x | -15% | x | x | x | x
Cc1cc(=O)oc2c1c(C)nn2-c1ccc(C(=O)OC(C)C)cc1 | u | 5%[46.1 µM] | -13% | 5 | 1.1µM* | 1%[38.3 µM]
OCc1cc(-c2ccc(Cl)c(Cl)c2)on1 | x | 24% | x | x | -15% | -10%
Cc1ccc(-n2c(SCC(=O)NCC3CCCO3)nc3c(c2=O)SCC3)cc1 (configuration not stated) | -7 | -3%[46.1 µM] | -27% | 2 | 25µM* | 35%[38.3 µM]
COc1ccc(NC(=O)N2CC3(CCN(C(=O)c4ccco4)CC3)C2)cc1 | x | x | -4% | x | 16µM* | -10%
O=c1ccc2ccc(O)c(O)c2o1 | x | u | u | 21 | u | 47%
CCOC(=O)c1sc(NC(=O)CCN2C(=O)c3ccccc3C2=O)c(C(=O)OCC)c1C | 41 | -11% | -5% | x | u | -4%
O=C(CN1CCN(Cc2ccccc2)CC1)c1c[nH]c2ccccc12 | -1 | 0%[46.1 µM] | -7% | -6 | 25µM* | 17%[38.3 µM]
Cc1c(Cl)cccc1NC(=S)NCC(C)C | 33 | -8% | -15% | x | 20% | 2%
CCOC(=O)N1CCC(N2CCN(S(=O)(=O)c3ccc(NC(C)=O)cc3)CC2)CC1 | u | -10%[46.1 µM] | 2% | 8 | u | 33%[38.3 µM]
Cc1cc(-c2n[nH]c(=S)n2/N=C/c2sccc2C)n[nH]1 | -23 | -10% | 22µM* | x | -4% | -2%
O=C(O)c1cccc(Cn2c(Cl)c(/C=N/Nc3ccccc3)sc2=O)c1 | x | -40% | x | x | 22µM* | 2%
COC(=O)C1=C(C)N(CCc2ccc(OC)c(OC)c2)C(=O)C1 | -22 | -6%[46.1 µM] | -16% | -3 | u | -8%[38.3 µM]
C/C=C/c1ccc(OCCOc2cccc3cccnc23)c(OC)c1 | 9 | 5% | -20% | x | 19% | 5%
Cc1ccc(C=Nc2ccccc2C(=O)Nc2ccccc2)cc1 | 44 | -30% | u | x | u | 2%
Cc1ccc(N2C(=N)/C(=C3/Nc4ccccc4S3)C(c3ccccc3)C2=O)cc1 (configuration not stated) | u | u | x | 3 | 9.5µM* | x
CCOC(=O)c1c(NC(=O)Cn2cnc([N+](=O)[O-])n2)sc2c1CCCC2 | 30 | -10% | -17% | 5 | u | 4%
O=C(O)C1C2C=CC(O2)C1C(=O)Nc1ccc(S(=O)(=O)Nc2ccccc2)cc1 (configuration not stated) | -19 | 0%[46.1 µM] | u | -4 | 1.1µM* | 15%[38.3 µM]
COc1cccc(C2CCCN2Cc2nc(-c3sccc3C)oc2C)c1 (configuration not stated) | x | 51% | x | x | u | 16%
Cc1cc(NC(=O)CSC2=NCCS2)no1 | -109* | -2%[46.1 µM] | 0% | 2 | -6% | 18%[38.3 µM]
Cc1cc(C=O)c(C)n1-c1cccc(C(=O)O)c1 | x | -11% | x | x | -3% | 4%
SMILES | PNC inhibitor | NPSR antagonist | HPGD block | IMPase cell inh | ALDH1A1 block | IMPase Li inh
Cn1ccnc1SCC(=O)Nc1ccccc1 | -26 | 0%[46.1 µM] | -9% | 3 | -4% | -4%
COc1ccc(CCN2C(=O)c3cccc4cccc(c34)C2=O)cc1OC | 27 | -21%[46.1 µM] | -7% | 0 | 10% | 2%[38.3 µM]
N#Cc1ccc(OCC(=O)Nc2cc(S(=O)(=O)N3CCCCC3)ccc2N2CCCCC2)cc1 | 57 | -27% | -9% | 1 | -8% | 7%
Cc1ccc(N2C(=O)C3ON(c4ccccc4)C(c4ccncc4)C3C2=O)cc1 (configuration not stated) | -30 | 0%[46.1 µM] | -27% | 14 | 2.5µM* | 11%[38.3 µM]
CCc1cccc(NS(=O)(=O)c2ccc3c(c2)oc(=O)n3C)c1 | 78 | -8%[46.1 µM] | -6% | 4 | -3% | 4%[38.3 µM]
Cc1cccc(-c2nnnn2-c2cccc(C)c2)c1 | x | -28% | x | x | 4.5µM* | 36%
Cc1ccc(N2C(=O)C3CC(c4ccccc4)=C4C5C=CC(C6C(=O)N(c7ccc(C)cc7)C(=O)C56)C4C3C2=O)cc1 (configuration not stated) | u | -15% | -7% | x | 1.1µM* | 3%
Cc1cc(/C=C2/NC(=O)N(c3ccccc3)C2=O)c(C)n1-c1cccnc1 | -12 | -13% | -18% | x | 4.5µM* | 8%
Cc1ccc(N=C2NC(=O)C(CC(=O)NCc3ccccc3)S2)cc1C (configuration not stated) | 14 | -2% | -15% | x | 25µM* | 3%
COc1ccc(Cl)cc1-n1c(N)c(C(N)=O)sc1=S | 3 | 2%[46.1 µM] | 28µM* | -2 | u | 2%[38.3 µM]
CCOc1ccc(-n2c(=O)c3c4c(sc3n(CC(=O)NCC3CCCO3)c2=O)CCCC4)cc1 (configuration not stated) | x | -3% | x | x | 1% | 0%
CN(C)S(=O)(=O)c1cccc(NC(=S)N2CCc3ccccc32)c1 | x | -11% | x | x | 18µM* | 15%
Cc1ccc(C)c(-n2c3nc(=O)[nH]c(=O)c-3cc3cc([N+](=O)[O-])ccc32)c1 | -116* | -16% | u | x | u | 20%
C/C(=N\Nc1ccccn1)c1ccc(S(=O)(=O)NCc2ccco2)cc1 | -83* | -19% | -13% | x | 29% | 5%
CCOC(=O)N1CCN(S(=O)(=O)c2ccc3c(c2)oc(=O)n3C)CC1 | -80* | -3%[46.1 µM] | 2% | 7 | -1% | 7%[38.3 µM]
CCOc1cc(CNc2ccc3c(c2)CCC3)ccc1O | -13 | -4%[46.1 µM] | -7% | 8 | u | 24%[38.3 µM]
CC(c1ccccc1)C1C(C#N)=C(N)OC2=C1C(=O)CC(C)(C)C2 (configuration not stated) | -4 | u | -14% | 3 | u | 2%[38.3 µM]
COc1ccc(/C=C(/C#N)C(=O)Nc2ccc(O)cc2)cc1C(=O)O | x | -1% | x | x | -2% | 0%
Cc1ccc(NC(=S)NCCc2ccc(S(N)(=O)=O)cc2)cc1C | -109* | 1%[46.1 µM] | x | 4 | u | x
O=C(CNC(=S)NC(=O)c1cccs1)c1ccccc1 | u | -16% | -18% | x | 7.9µM* | -2%
Cc1cc(C)c(-n2c(SCc3nc4ccccc4s3)n[nH]c2=O)c(C)c1 | x | -52% | x | x | x | x
O=C(Nc1ccc2c(c1)OCCO2)N1CCN(c2ccc(F)cc2)CC1 | -112* | -8%[46.1 µM] | -7% | 0 | 2% | 5%
